SMILES strings stand for the structures. Activity calls are given as the source filed them.

The values that follow come from PubChem BioAssay.

The target in one assay is Albumin (Bos taurus) (UniProt P02769). Nature of the assay: compounds binding labelled BSA control protein – biochemical, small-molecule microarray, Alexa647 label, 635/667 nm fluorescence, artefact control for SMM control protein annotation, profiling panel (AID 1118).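 Also: score merges 667 nm emission intensity and signal-to-noise per printed compound spot.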 Particulars: BSA-A647 binding, fluorescence 635 nm, higher = more signal.
A short description of assay [1]: probe aXIP binding to arrayed compounds – biochemical, NeuroSMM set, 635/667 nm fluorescence, primary screen (AID 1119).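 Also: probe is the protein aXip251-270 applied at 1 µg/mL to compound-printed slides; binding of probe to printed compounds measured as 667 nm fluorescence plus signal to noise.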 The conditions noted are these: small-molecule microarray, higher = more signal, called active from +8 up or from −8 down.
A short description of assay [2]: probe aNOTCH3 binding on compound microarray – biochemical, small-molecule microarray, 635/667 nm fluorescence, primary screen (AID 1120).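 Also: probe is a biotin-tagged antibody raised against NOTCH3 rather than NOTCH3 protein; score merges spot fluorescence near 667 nm with spot signal to noise.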 Particulars: higher = more signal.
A short description of assay [3]: probe aNOTCH2 binding on compound microarray – biochemical, small-molecule microarray, 635/667 nm fluorescence, primary screen (AID 1121).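 Also: score merges feature fluorescence read at 667 nm with its signal to noise.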 Particulars: higher = more signal.
Assay [4] concerns the target Carbonic anhydrase 2 (Homo sapiens) (UniProt P00918). Description: compounds binding carbonic anhydrase 2 – biochemical, small-molecule microarray, Alexa647-labelled CAII, profiling panel (AID 1122). Particulars: CAII-A647 binding fluorescence, higher = more signal.
Assay [5] in a line: COS7 lysate on small-molecule microarray, probe aHis, 635 nm (AID 1123).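 Also: z-score combines 667nm fluorescence intensity with signal-to-noise per printed compound spot.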 The conditions noted are these: COS7 cell lysate, fluorescence, higher = more signal.
Assay [6] can be described thus: probe aLAP1 signal on lysate-treated microarray – cell lysate, small-molecule microarray, COS7 lysate, primary screen (AID 1124).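 Also: lysate comes from COS7 cells expressing LAP1 and is applied at 0.3 µg/mL; score merges spot fluorescence near 667 nm with signal-to-noise over triplicate slides.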 The conditions noted are these: probe aLAP1, fluorescence, higher = more signal.
In the next assay the test system is Sam68 (KHDRBS1). Nature of the assay: compounds binding KHDRBS1 protein – biochemical, small-molecule microarray, 635 nm fluorescence, primary screen (AID 1125).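 Also: score merges 667 nm channel intensity with signal to noise over triplicate slides.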 Particulars: higher = more signal.
Assay [7] concerns Chordin-like protein 2 (CHRDL2). Nature of the assay: compounds binding chordin-like 2 – biochemical, small-molecule microarray, 635 nm fluorescence, primary screen (AID 1126).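 Also: printed compound slides probed with Chrdl2 protein at 4 µg/mL for 1 h at 4 C; score merges 667 nm emission intensity with signal to noise over three replicate slides.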 The conditions noted are these: fluorescence 635 nm, higher = more signal.
Assay [8] has as its target Concanavalin-A (Canavalia ensiformis) (UniProt P02866). Nature of the assay: compounds binding concanavalin A lectin – biochemical, small-molecule microarray, Alexa647 label, 635 nm, artefact control for SMM control protein annotation, primary screen (AID 1127).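 Also: z combines 667 nm emission intensity with signal-to-noise across three replicate slides.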 The conditions noted are these: ConA-A647 binding fluorescence, higher = more signal.
Assay [9] in a line: compounds binding Alexa647 anti-His antibody – biochemical, small-molecule microarray, 635 nm fluorescence, artefact control for SMM control protein annotation, primary screen (AID 1128).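 Also: score merges feature fluorescence with signal-to-noise for each printed compound spot.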 Particulars: higher = more signal.
For assay [10], the system named is Human papillomavirus type 1a E7 protein (residues 1-88). Nature of the assay: HPV1a E7 small-molecule binders, primary screen, biochemical, small-molecule microarray, residues 1-88, 635 nm (AID 1129). The conditions noted are these: small-molecule microarray binding, fluorescence 635 nm; higher = more signal.
Assay [11] has as its target Focal adhesion kinase 1 (Homo sapiens) (UniProt Q05397). Nature of the assay: PTK2 protein binding on printed compound slides – biochemical, small-molecule microarray, 635/667 nm fluorescence, BSA, DTT, primary screen (AID 1130).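 Also: composite of spot emission at 667 nm and signal to noise over triplicate slides.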 Particulars: 635 nm fluorescence, higher = more signal.
Assay [12] concerns Fibrinogen (Alexa647-labelled). Description: Alexa647-fibrinogen binding to printed small molecules – biochemical, small-molecule microarray, 635/667 nm fluorescence, artefact control for SMM control-protein annotation, profiling panel (AID 1131).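 Also: z-score merges 667 nm fluorescence with per-spot signal-to-noise over triplicate slides.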 The conditions noted are these: fibrinogen-A647 binding fluorescence, higher = more signal.
Assay [13] addresses Follistatin (Homo sapiens) (UniProt P19883). Description: FST protein binding to printed compounds – biochemical, small-molecule microarray, 635/667 nm fluorescence, primary screen (AID 1132). Particulars: 635 nm fluorescence, higher = more signal.
Assay [14] concerns the target Fibroblast growth factor 2 (Homo sapiens) (UniProt P09038). Nature of the assay: basic fibroblast growth factor binding to printed compounds – biochemical, small-molecule microarray, 635/667 nm fluorescence, primary screen (AID 1133). Particulars: FGF2, fluorescence 635/667, higher = more signal.
Assay [15] is described as follows: JC-1 mitochondrial potential readout, lung cancer cells – cell-based, A549, JC-1 fluorescence, basal, 24 h, 100 nL, profiling panel (AID 1138).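 Also: A549 lung adenocarcinoma cells under basal conditions with no added stimulus; test concentration not given here.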 Particulars: higher = more signal.
The next assay concerns Lefty1. Nature of the assay: Lefty1 protein binding to printed compounds – biochemical, small-molecule microarray, 635/667 nm fluorescence, primary screen (AID 1139). Particulars: fluorescence 635/667, higher = more signal.
Assay [16] has as its system wheat germ agglutinin (Triticum aestivum), Alexa647-labelled. Description: Alexa647-WGA lectin binding to printed small molecules – biochemical, small-molecule microarray, 635/667 nm fluorescence, artefact control for SMM control-protein annotation, profiling panel (AID 1140).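 Also: score merges 667 nm feature emission with signal to noise over triplicate slides.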 The conditions noted are these: WGA-A647 binding, 635 nm fluorescence, higher = more signal.
Assay [17] deals with Luciferin 4-monooxygenase (Photinus pyralis) (UniProt P08659). Description: inhibition of purified Photinus pyralis luciferase – biochemical, luminescence, purified enzyme, 2006 set, primary screen (AID 1141).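 Also: cell-free assay with purified firefly luciferase at 100 ng per well in PBS; test concentration not given here.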 The conditions noted are these: purified firefly luciferase, SteadyGlo luminescence, 30 min; higher = more signal, called active from +8 up or from −8 down.
Chain of Luciferin 4-monooxygenase (Photinus pyralis) (P08659 whole entry, looked up): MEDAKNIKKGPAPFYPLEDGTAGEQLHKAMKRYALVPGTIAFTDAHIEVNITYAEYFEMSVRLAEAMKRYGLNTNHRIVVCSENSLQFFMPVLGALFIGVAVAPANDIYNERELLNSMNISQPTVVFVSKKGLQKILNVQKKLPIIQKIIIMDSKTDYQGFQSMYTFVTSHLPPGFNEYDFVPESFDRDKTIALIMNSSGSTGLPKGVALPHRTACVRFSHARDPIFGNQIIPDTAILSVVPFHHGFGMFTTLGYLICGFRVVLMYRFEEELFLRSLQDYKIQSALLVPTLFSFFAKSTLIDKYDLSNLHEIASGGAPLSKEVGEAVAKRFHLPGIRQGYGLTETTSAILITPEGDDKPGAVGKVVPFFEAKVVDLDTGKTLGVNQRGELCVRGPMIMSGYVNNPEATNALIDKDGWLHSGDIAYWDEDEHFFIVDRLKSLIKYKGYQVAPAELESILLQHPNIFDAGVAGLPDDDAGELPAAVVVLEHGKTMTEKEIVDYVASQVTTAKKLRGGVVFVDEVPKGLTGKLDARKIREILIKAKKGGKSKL

Chain of Albumin (Bos taurus) (P02769 whole entry, looked up): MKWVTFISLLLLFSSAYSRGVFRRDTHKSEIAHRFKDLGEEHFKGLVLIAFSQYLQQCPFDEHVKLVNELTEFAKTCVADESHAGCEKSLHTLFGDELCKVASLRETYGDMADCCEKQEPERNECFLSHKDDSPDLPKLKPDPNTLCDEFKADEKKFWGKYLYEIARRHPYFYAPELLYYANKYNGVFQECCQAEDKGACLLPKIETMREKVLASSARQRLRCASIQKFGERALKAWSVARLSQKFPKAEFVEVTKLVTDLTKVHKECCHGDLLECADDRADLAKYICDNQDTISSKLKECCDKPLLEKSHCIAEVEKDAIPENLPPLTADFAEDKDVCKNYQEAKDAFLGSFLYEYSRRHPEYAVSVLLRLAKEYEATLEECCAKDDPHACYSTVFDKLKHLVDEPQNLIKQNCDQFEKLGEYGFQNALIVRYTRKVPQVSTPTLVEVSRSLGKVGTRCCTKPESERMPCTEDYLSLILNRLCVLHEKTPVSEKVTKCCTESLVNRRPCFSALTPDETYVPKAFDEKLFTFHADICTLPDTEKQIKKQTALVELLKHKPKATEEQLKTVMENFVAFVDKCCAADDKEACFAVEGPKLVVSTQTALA
Chain of Focal adhesion kinase 1 (Homo sapiens) (Q05397 whole entry, looked up): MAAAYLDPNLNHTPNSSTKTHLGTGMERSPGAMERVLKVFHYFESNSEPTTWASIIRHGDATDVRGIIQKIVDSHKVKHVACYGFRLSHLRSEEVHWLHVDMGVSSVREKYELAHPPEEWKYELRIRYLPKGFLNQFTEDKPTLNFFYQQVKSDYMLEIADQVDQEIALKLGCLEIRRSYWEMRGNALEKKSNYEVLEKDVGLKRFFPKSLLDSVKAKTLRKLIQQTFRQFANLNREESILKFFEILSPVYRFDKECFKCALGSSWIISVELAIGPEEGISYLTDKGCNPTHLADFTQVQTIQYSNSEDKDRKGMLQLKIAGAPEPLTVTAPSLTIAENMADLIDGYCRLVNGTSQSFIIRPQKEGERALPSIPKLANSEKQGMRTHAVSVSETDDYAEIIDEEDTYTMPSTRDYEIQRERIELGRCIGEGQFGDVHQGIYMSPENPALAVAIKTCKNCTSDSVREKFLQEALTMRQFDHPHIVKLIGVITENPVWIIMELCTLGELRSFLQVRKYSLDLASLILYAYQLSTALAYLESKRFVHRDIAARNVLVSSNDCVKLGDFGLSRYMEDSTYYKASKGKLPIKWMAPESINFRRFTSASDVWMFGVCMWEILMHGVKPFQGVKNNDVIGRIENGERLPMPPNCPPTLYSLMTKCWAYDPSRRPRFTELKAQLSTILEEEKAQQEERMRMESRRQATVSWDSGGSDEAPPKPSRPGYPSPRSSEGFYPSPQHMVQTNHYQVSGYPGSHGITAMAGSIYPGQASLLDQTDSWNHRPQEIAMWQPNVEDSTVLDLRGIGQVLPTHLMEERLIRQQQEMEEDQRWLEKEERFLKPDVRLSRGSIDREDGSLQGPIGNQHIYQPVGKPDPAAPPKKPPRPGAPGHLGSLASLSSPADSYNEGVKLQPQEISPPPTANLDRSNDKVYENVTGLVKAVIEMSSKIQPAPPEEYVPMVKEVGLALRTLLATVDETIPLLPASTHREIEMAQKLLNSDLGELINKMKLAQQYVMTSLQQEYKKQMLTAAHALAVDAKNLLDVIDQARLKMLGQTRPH
Chain of Fibroblast growth factor 2 (Homo sapiens) (P09038 whole entry, looked up): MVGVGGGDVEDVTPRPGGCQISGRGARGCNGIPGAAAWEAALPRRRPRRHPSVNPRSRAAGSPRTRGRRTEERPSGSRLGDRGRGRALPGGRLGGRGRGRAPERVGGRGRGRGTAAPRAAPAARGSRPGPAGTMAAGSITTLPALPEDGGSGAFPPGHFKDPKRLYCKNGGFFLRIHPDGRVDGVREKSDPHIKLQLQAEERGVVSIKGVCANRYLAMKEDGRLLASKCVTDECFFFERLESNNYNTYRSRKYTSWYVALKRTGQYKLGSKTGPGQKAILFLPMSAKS
Chain of Follistatin (Homo sapiens) (P19883 whole entry, looked up): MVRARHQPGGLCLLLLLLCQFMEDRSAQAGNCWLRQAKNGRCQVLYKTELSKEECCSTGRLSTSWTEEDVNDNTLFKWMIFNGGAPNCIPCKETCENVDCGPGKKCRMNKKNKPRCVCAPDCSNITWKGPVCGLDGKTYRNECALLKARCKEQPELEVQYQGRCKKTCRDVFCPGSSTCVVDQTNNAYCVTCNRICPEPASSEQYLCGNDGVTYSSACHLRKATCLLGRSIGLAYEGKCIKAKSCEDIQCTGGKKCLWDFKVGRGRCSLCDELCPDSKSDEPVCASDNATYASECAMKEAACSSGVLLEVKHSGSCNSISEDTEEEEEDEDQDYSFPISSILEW
Chain of Concanavalin-A (Canavalia ensiformis) (P02866 whole entry, looked up): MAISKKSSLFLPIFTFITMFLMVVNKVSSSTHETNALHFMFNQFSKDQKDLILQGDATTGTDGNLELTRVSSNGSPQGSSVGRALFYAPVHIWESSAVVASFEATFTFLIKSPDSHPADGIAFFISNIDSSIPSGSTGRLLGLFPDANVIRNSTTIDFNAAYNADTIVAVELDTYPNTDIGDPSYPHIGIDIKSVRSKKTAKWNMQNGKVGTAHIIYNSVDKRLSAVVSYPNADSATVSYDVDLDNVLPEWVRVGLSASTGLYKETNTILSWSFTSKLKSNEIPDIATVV

Consider `COC(=O)C(CC#Cc1ccc2c(c1)[C@]1(C(=O)N2)[C@H](C(=O)O)[C@H]2C(=O)O[C@H](c3ccccc3)[C@H](c3ccccc3)N2[C@@H]1c1ccc(OCCO)cc1)C(=O)OC`, for which the composite z-score with Albumin (Bos taurus) was 0.956; in [2] it was 0.123; in assay [3] it was -0.0333; in assay [4] it was 0.703; in [5], 2.07; in assay [6], 0.279. Moreover, the composite z-score in the assay on Sam68 (KHDRBS1) was 1.3; in assay [7], -0.756; in assay [8], 1.2; in assay [9] it was 0.479; in assay [10], 1.24; in assay [11], 0.918. The composite z-score in assay [12] was 0.812; in assay [13], 0.0447; in [14] it was 0.549; with Lefty1, 0.943; in [16], 1.43. For the same compound, in [1], the composite Z-score is -0.908 (inactive). In addition, the figures for the z-score in assay [15] and in assay [17] were -0.22 and -4.03 (inactive), respectively.

Regarding `C=C(C1=CCN(S(=O)(=O)c2ccc(C)cc2)C1)[C@@H](OC(C)=O)[C@@H]1CCCN1S(=O)(=O)c1ccccc1[N+](=O)[O-]`, the composite z-score is -1.41 in the assay with Albumin (Bos taurus); -0.127 in [2]; -0.194 in assay [3]; 0.139 in assay [4]; 0.586 in [5]; -0.273 in assay [6]. Further, the composite z-score in the assay with Sam68 (KHDRBS1) was -0.339; in [7], -0.486; in assay [8], -1.53; in [9], 0.0491; in assay [10], 0.128; in [11], 0.137. The composite z-score in [12] was -1.38; in [13], -0.273; in [14] it was -0.343; in the assay on Lefty1 it was -0.0118; in [16], -1.42. For the same compound, the composite Z-score in assay [1] is -0.0256 (inactive). Besides, the z-score is 1.7 in assay [15] and -1.35 (inactive) in assay [17].

Take `C=CC[C@]1(C(=O)N2CCCCC2)COC(c2ccc(OCCCO)cc2)=N1`: the composite z-score in the assay with Albumin (Bos taurus) is 0.837; in [2], -0.152; in assay [3] it was -0.173; in assay [4], 0.818; in assay [5], 2.22; in assay [6], 0.523. The composite z-score in the assay with Sam68 (KHDRBS1) was -0.48; in [7], -0.802; in assay [8], -1.46; in assay [9] it was -1.2; in assay [10], 0.633; in assay [11] it was -0.0161. For the same compound, the composite z-score in [12] is -0.236; in assay [13], -0.465; in [14], -0.453; in the assay on Lefty1 it was -0.45; in assay [16] it was -1.3. In addition, the composite Z-score in [1] was -0.216 (inactive). Also, the z-score was 2.27 in [15] and -2.65 (inactive) in assay [17].

Consider `C=CCNC(=O)[C@H]1[C@@H]2C(=O)O[C@@H](c3ccccc3)[C@@H](c3ccccc3)N2[C@@H](c2ccc(OCCO)cc2)[C@]12C(=O)Nc1ccc(C#CCCO)cc12`, for which the composite z-score with Albumin (Bos taurus) is 0.321; in assay [2], 0.116; in [3], -0.13; in assay [4] it was 0.394; in [5], 1.86; in assay [6], 0.725. The composite z-score in the assay on Sam68 (KHDRBS1) was 1.14; in assay [7], 0.089; in assay [8] it was 0.783; in [9], -0.0886; in [10] it was 1.11; in assay [11], 0.418. Further, the composite z-score in [12] is 0.61; in assay [13], 1.3; in assay [14], 0.327; in the assay on Lefty1, 0.909; in assay [16], 1.06. Further, the composite Z-score in [1] was 0.512 (inactive). The results for the z-score in [15] and in assay [17] were 0.187 and -0.969 (inactive), respectively.

Regarding `CCCNC(=O)[C@@]1(Sc2ccc(C)cc2)CC(=O)N(Cc2cc(C(F)(F)F)cc(C(F)(F)F)c2)[C@@H]1c1ccc(CO)cc1I`, the composite z-score with Albumin (Bos taurus) was 0.502; in assay [2] it was -0.125; in [3], 0.0042; in [4], 0.883; in assay [5], 0.918; in assay [6], 0.349. Moreover, the composite z-score in the assay on Sam68 (KHDRBS1) was 0.354; in assay [7], -0.605; in [8], -0.12; in assay [9], -0.187; in [10] it was -0.574; in assay [11], -0.101. The composite z-score is -0.0242 in [12]; -0.0247 in assay [13]; -1.22 in [14]; -0.487 in the assay with Lefty1; -0.405 in assay [16]. The composite Z-score in assay [1] is 0.414 (inactive). Moreover, the z-score in assay [15] is -0.283; in [17] it was -0.839 (inactive).

With `C=CCN1C(=O)[C@@]2(O[C@@H](CCn3cc(CCO)nn3)[C@H]([Si](C)(C)c3ccc(OC)cc3)[C@H]2C)c2cc(NC(=O)c3ccc(OC)cc3)ccc21`, the composite z-score was -0.0754 in the assay with Albumin (Bos taurus); 0.0676 in [2]; 0.443 in assay [3]; 0.156 in [4]; 1.36 in assay [5]; 0.493 in [6]. Besides, the composite z-score in the assay with Sam68 (KHDRBS1) is 1.15; in assay [7], 0.808; in [8] it was 1.08; in assay [9], 0.309; in assay [10] it was 0.812; in assay [11] it was 0.129. The composite z-score came to 0.323 in [12]; 1.14 in assay [13]; 0.645 in [14]; 1.02 in the assay on Lefty1; 0.922 in assay [16]. In addition, the composite Z-score in assay [1] is -0.444 (inactive). The z-score was 2.77 in assay [15] and -1.51 (inactive) in assay [17].

As for `COCCCNC(=O)[C@@]1(Cc2ccccc2)N=C(c2ccc(OCCCO)cc2)O[C@H]1c1ccccc1N=[N+]=[N-]`, the composite z-score with Albumin (Bos taurus) stood at 0.765; in [2], 0.385; in [3], 0.0538; in assay [4], 0.405; in assay [5], 0.877; in [6], 0.516. The composite z-score is 0.846 in the assay on Sam68 (KHDRBS1); -0.297 in [7]; 0.0647 in assay [8]; 0.644 in assay [9]; 1.16 in assay [10]; 0.635 in assay [11]. Besides, the composite z-score in [12] stood at 0.881; in [13], 1.48; in assay [14], 1.58; with Lefty1 it was 0.269; in assay [16] it was 1.15. In [1], the composite Z-score was -0.597 (inactive). Moreover, the z-score in assay [15] was 2.03; in assay [17] it was -4.34 (inactive).

In the case of `COc1ccc(C#Cc2ccc3c(c2)[C@]2(C(=O)N3)[C@H](c3ccc(O)cc3)N3[C@H](c4ccccc4)[C@H](c4ccccc4)OC(=O)[C@H]3[C@@H]2C(=O)N2CCN(c3ncccn3)CC2)cc1`, the composite z-score with Albumin (Bos taurus) was 0.888; in assay [2] it was 0.116; in assay [3], 0.0557; in assay [4], 0.462; in assay [5], 0.868; in [6], 0.97. Also, the composite z-score in the assay on Sam68 (KHDRBS1) is 1.31; in assay [7], -0.176; in [8] it was 1.08; in [9] it was 1.2; in assay [10], 0.885; in assay [11] it was 1.71. Further, the composite z-score in [12] is 0.763; in assay [13] it was 0.722; in assay [14] it was 0.143; with Lefty1, -0.151; in [16], 0.929. The composite Z-score in [1] is 4.41 (inactive). In addition, the z-score in [15] was -0.308; in [17], -1.27 (inactive).
